Test results: PubChem BioAssay
Results filed as inconclusive are left out. Calls of active or inactive are those of the source.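 The calls were made as follows, unless noted: active = growth inhibition above 25% in both replicates, a cutoff set 3 SD above the mean; inconclusive = above 25% in only one replicate; inactive = the rest.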

Legend:
[1] = HUVEC growth inhibition – cell-based, human, primary screen (AID 575;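 active = viability at or below 30% in both replicate assays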;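 also: 100% = median of untreated cell wells with 0.1% DMSO on each plate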); conditions: HUVEC proliferation, CellTiter-Glo luminescence, 72 h; at 10 µM; stronger effect = lower value
[2] = growth inhibitors of H69AR lung tumor, primary screen, human, duplicate replicates (AID 580;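 active = viability at or under a set limit in both replicates, limit being median viability minus 3 SD, cut at about 48% in these data, passing the limit was not always enough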;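 also: 100% = mean luminescence of untreated wells and 0% = no signal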); conditions: H69AR lung tumor cells viability, ATP luminescence, 72 h; at 10 µM; stronger effect = lower value
[3] = reversal of MRP1-mediated doxorubicin resistance, pilot screen, H69AR cells, doxorubicin co-treatment (AID 601;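 active = viability loss from added drug above about 55%, and viability with drug at most 40%, in both replicates, limit read from the data, passing the limit was not always enough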); conditions: CellTiter-Glo, 72 h, at 10 µM; for differential viability (reversal): stronger effect = higher value
[4] = 384-well plate pilot, post-Golgi transport modulator project, inhibition of yeast transport mutant growth (AID 636; in the data active = inhibition above about 31%); conditions: absorbance 615 nm, about 18 h, stronger effect = higher value
[5] = growth suppression of yeast trafficking mutant, preliminary HTS, modulators of trafficking downstream of Golgi apparatus project, 1536-format plate, OD 615 nm (AID 637; in the data active = inhibition above about 30%); conditions: yeast transport mutant growth, absorbance 615 nm, 18 h; stronger effect = higher value
[6] = OD615 S. cerevisiae growth inhibition, permissive medium, pilot counter-assay, permissive growth control for S. cerevisiae lifespan shortening project (AID 705); conditions: OD615, 24 h, at 10 µM, stronger effect = higher value
[7] = Restrictive medium S. cerevisiae growth inhibition, OD615, pilot screen of yeast lifespan reduction project, restrictive growth control (AID 706;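 active = growth inhibition above a set limit, 3 SD over mean compound inhibition, in both replicates, cut at about 43% in these data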;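 also: modified DeaD lifespan yeast strain shifted to restrictive glucose medium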); conditions: OD615, 48 h, at 10 µM, stronger effect = higher value
[8] = viability gain of MRP-1-high H69AR cells under doxorubicin, pilot screen, MRP-1 activator project, CellTiter-Glo, duplicate (AID 807;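 active = viability increase at or above a cutoff of the median across tested compounds plus 3 SD, cut at about 8.5% in these data, passing the limit was not always enough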;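 also: compound pretreatment 18-22 h then 72 h combined with doxorubicin; 0% = doxorubicin alone and 100% = vehicle without doxorubicin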); conditions: H69AR viability with doxorubicin, CellTiter-Glo luminescence; at 10 µM; stronger effect = higher value
[9] = growth suppression of beta-catenin knockout HCT116, pilot screen, human colon tumor cells (AID 823;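 active = cell viability at or below a set limit in both duplicate runs, the limit being the all-compound median minus 4 SD, cut at about 23% in these data, passing the limit was not always enough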;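 also: 0% = wells killed by 20 µM Hyamine and 100% = untreated DMSO cell wells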); conditions: CellTiter-Glo, 60 h, at 10 µM, stronger effect = lower value
[10] = growth suppression of PTEN-deleted HCT116, pilot screen, cell-based, HCT116 clonal line, CellTiter-Glo (AID 824;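 active = viability at or below 27.92% in each of two runs, the all-compound median minus 4 SD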;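 also: 0% = 20 µM Hyamine control and 100% = vehicle cell control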); conditions: 60 h, at 10 µM, stronger effect = lower value
[11] = inhibitors of the yeast RAM network, pilot screen, dse1pr::URA3 reporter, 5-FOA selection (AID 869;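 active = inhibition over a set limit, the all-compound mean plus 3 SD, in both replicate runs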;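 also: 0% = DMSO wells with no growth and 100% = 10 µM 1-NA-PP1 with full growth; RAM network block rescues cells from 5-FOA so hits raise OD615 growth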); conditions: S. cerevisiae dse1pr::URA3 5-FOA growth, OD615, 2 d; at 10 µM; stronger effect = higher value; strain carries analog-sensitive mutant Cbk1 kinase
[12] = RAM signaling pathway blockade in yeast – S. cerevisiae, Pdr1DBD-CYC8 efflux-inhibited sensitized strain, primary screen (AID 1298;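 active = RAM network inhibition above 8.4% in each of two replicates, 3 SD over the compound average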;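 also: 0% = DMSO untreated cells without growth and 100% = 10 µM 1-NA-PP1 full growth; higher means more yeast growth rescued from 5-FOA killing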); conditions: S. cerevisiae cbk1-as DSE1-URA3 strain, 5-FOA growth OD615, 2 d; at 50 µM; stronger effect = higher value
[13] = H69AR cells + 2 uM doxorubicin, measured here: viability with 2 uM doxorubicin, stronger effect = lower value
[14] = H69AR cells, compound alone cytotoxicity

Compound	viability [1]	viability [2]	differential viability (reversal) ([3]; H69AR cells + 2 uM doxorubicin)	viability [3, 13] [%]	viability [3, 14] [%]	inhibition [4]	inhibition [5]	growth inhibition [6]	growth inhibition [7]	viability increase [8]	viability [9]	viability [10]	inhibition [11]	RAM network inhibition [12]
COc1ccc(-c2nc(N3CCCC3)[nH]c(=O)c2C#N)cc1	97% (inactive)	87.9% (inactive)	2.17% (inactive)	85.8	87.9	-1.45% (inactive)	0.79% (inactive)	0.51% (inactive)	0.48% (inactive)	-0.94% (inactive)	104% (inactive)	90.7% (inactive)	1.63% (inactive)	3.39% (inactive)
CC(C)c1ccc(-c2nc(N3CCCCC3)[nH]c(=O)c2C#N)cc1	83.3% (inactive)	88.3% (inactive)	0.79% (inactive)	87.5	88.3	0.92% (inactive)	-3.49% (inactive)	-17.7% (inactive)	3.37% (inactive)	-2.54% (inactive)	102% (inactive)	–	2.5% (inactive)	8.32% (inactive)
COc1ccc(C2C(C#N)=C(C)NC3=C2C(=O)CC(C)(C)C3)c(OC)c1 (configuration not stated)	88.9% (inactive)	95.3% (inactive)	23.5% (inactive)	71.8	95.3	-1.3% (inactive)	-2.7% (inactive)	-22.8% (inactive)	-14.1% (inactive)	-1.62% (inactive)	97.6% (inactive)	91.4% (inactive)	0.825% (inactive)	1.94% (inactive)
CC(C)=CC(=O)OCC(=O)NC(=O)NC(C)(C)C	103% (inactive)	97% (inactive)	-3.87% (inactive)	101	97	0.52% (inactive)	-3.97% (inactive)	1.02% (inactive)	3.65% (inactive)	-3.01% (inactive)	104% (inactive)	–	2.76% (inactive)	2.91% (inactive)
O=C(CN1C(=O)NC(Cc2ccccc2)C1=O)Nc1ccccc1 (configuration not stated)	101% (inactive)	96.7% (inactive)	-0.17% (inactive)	96.9	96.7	-1.17% (inactive)	-0.63% (inactive)	-11.6% (inactive)	-16.5% (inactive)	1.83% (inactive)	97.8% (inactive)	94.6% (inactive)	1.85% (inactive)	0.35% (inactive)
Cc1ccc(C)c(N2C(=O)CN=C2Nc2ccccc2Cl)c1	80.1% (inactive)	100% (inactive)	21.3% (inactive)	78.6	100	-1.95% (inactive)	2.54% (inactive)	-7.25% (inactive)	-0.67% (inactive)	-0.31% (inactive)	91.5% (inactive)	94.4% (inactive)	0.715% (inactive)	-0.52% (inactive)
CCC(=O)Oc1ccc2c(C)cc(=O)oc2c1C	91.1% (inactive)	90.6% (inactive)	-11.8% (inactive)	102	90.6	0.39% (inactive)	9.21% (inactive)	-8.37% (inactive)	7.31% (inactive)	-4.73% (inactive)	102% (inactive)	97% (inactive)	0.15% (inactive)	3.51% (inactive)
O=C(COC(=O)C1(c2ccccc2F)CCCC1)NC1CCS(=O)(=O)C1 (configuration not stated)	118% (inactive)	97.2% (inactive)	3.27% (inactive)	93.9	97.2	-1.69% (inactive)	-2.06% (inactive)	5.97% (inactive)	2.54% (inactive)	-0.5% (inactive)	99.4% (inactive)	95.3% (inactive)	0.035% (inactive)	3.94% (inactive)
COc1cc2[nH]c(=O)n(CCCCCC(=O)NCCCN3CCCC3=O)c(=O)c2cc1OC	103% (inactive)	104% (inactive)	11.6% (inactive)	92.9	104	-5.39% (inactive)	-0.32% (inactive)	-1.87% (inactive)	-4% (inactive)	1.13% (inactive)	103% (inactive)	104% (inactive)	1.91% (inactive)	6.37% (inactive)
N#C/C(C(=O)c1ccccc1)=C1/CCCN1	95.8% (inactive)	97.2% (inactive)	5.69% (inactive)	91.5	97.2	-1.04% (inactive)	5.08% (inactive)	-10.5% (inactive)	-8.62% (inactive)	2.34% (inactive)	108% (inactive)	105% (inactive)	1.44% (inactive)	1.34% (inactive)
O=C(NCCc1cccc(Cl)c1)c1cccnc1	87.9% (inactive)	103% (inactive)	26.5% (inactive)	76.8	103	-2.21% (inactive)	5.4% (inactive)	-1.24% (inactive)	10.7% (inactive)	-0.51% (inactive)	98.9% (inactive)	98.3% (inactive)	0.32% (inactive)	1.21% (inactive)
N#Cc1nc(-c2ccc(Cl)cc2)oc1NCCc1ccccn1	102% (inactive)	104% (inactive)	7.66% (inactive)	96	104	0.39% (inactive)	5.4% (inactive)	1% (inactive)	0.83% (inactive)	-0.49% (inactive)	97.3% (inactive)	–	1.07% (inactive)	7.29% (inactive)
CC(=O)Nc1nc(-c2ccccc2)nc(C)c1C(C)=O	103% (inactive)	94.4% (inactive)	7.1% (inactive)	87.3	94.4	0.13% (inactive)	-2.22% (inactive)	-9.85% (inactive)	-7.77% (inactive)	-0.66% (inactive)	93.4% (inactive)	99.5% (inactive)	0.585% (inactive)	5.92% (inactive)
Cn1ccnc1C(O)c1ccco1 (configuration not stated)	101% (inactive)	103% (inactive)	13.1% (inactive)	89.5	103	-5.39% (inactive)	1.43% (inactive)	-5.51% (inactive)	-3.72% (inactive)	-0.09% (inactive)	102% (inactive)	103% (inactive)	0.74% (inactive)	3.14% (inactive)
CCCCNC(=O)Nc1ccnn1C1CCCCC1	96.5% (inactive)	100% (inactive)	13% (inactive)	87.2	100	-3.64% (inactive)	7.14% (inactive)	-5.58% (inactive)	-15% (inactive)	-1.77% (inactive)	97.9% (inactive)	90.7% (inactive)	-0.255% (inactive)	-2.79% (inactive)
